Shown are actives, neighbours in structure and some others; about 19% of the full set was active somewhere.
HT1080 IDH1KD tx: qHTS for induction of synthetic lethality in tumor cells producing 2HG: qHTS for the HT-1080-IDH1KD cell line; HT-1080 IDH1 knockdown viability, ATP luminescence, 48 h; Potency, µM (series often up to 46.1 µM), for inactives: top-dose activity, negative = toxicity, hits mostly cytotoxic; 360,000 compounds, 2% hits;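 further: potency means the concentration at half of the fitted maximal effect; 0% = DMSO wells and -100% = cell-free medium wells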
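Using the IDH1-knockdown HT-1080 line run in the same batch and compound series as the NT line, viability after 48 h at 37 °C was determined by CellTiter-Glo luminescence and expressed as % activity.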
HT1080-NT tox: qHTS for induction of synthetic lethality in tumor cells producing 2HG: qHTS for the HT-1080-NT fibrosarcoma cell line; HT-1080-NT fibrosarcoma viability, CellTiter-Glo ATP luminescence, 48 h; Potency, µM (series often up to 46.1 µM), for the others: top-dose activity, negative = less viability, most hits filed as cytotoxic; 360,000 compounds, 1.6% hits; AID 686970, 2013;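 further: NT is the 2HG producing partner of a matched IDH1 knockdown line; potency means the concentration at half of the fitted maximal effect; 0% = DMSO-treated cells and -100% = media-only wells without cells; nearly all actives have a fitted effect of over 55% in size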
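Toxicity toward the 2HG-producing NT line was scored as %Activity, normalised to DMSO and no-cell wells, from CellTiter-Glo luminescence after 48 hours' treatment.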
TDP1 cell CPT: qHTS for Inhibitors of human tyrosyl-DNA phosphodiesterase 1 (TDP1): qHTS in cells in presence of CPT | chicken DT40 Tdp1-/-;hTDP1 cells + 20 nM CPT, ATP luminescence, 48 h | Potency, µM (series often up to 46.2 µM), for inactives: top-dose activity change, negative = growth inhibition, actives largely listed as inhibitors | 420,000 compounds, 12% hits; further: potency means the concentration at half of the fitted maximal effect; nearly all actives have a fitted effect of over 55% in size
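Chicken DT40 Tdp1-/- cells stably complemented with human TDP1 were seeded at 400 cells/well in medium containing 20 nM camptothecin, exposed to pin-transferred compounds, and grown at 37 °C for at least 48 hr. Viability was read as ATP luminescence.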
DT40 TDP1 no CPT: qHTS for Inhibitors of human tyrosyl-DNA phosphodiesterase 1 (TDP1): qHTS in cells in absence of CPT; Potency, µM (highest dose often 46.2 µM), without a hit: at the top dose activity change, negative = growth inhibition, most hits filed as inhibitors; 420,000 compounds, 15% hits; DT40 Tdp1-/- hTDP1 cells, no CPT, ATP luminescence, 48 h; AID 686978, 2013; further: potency means the concentration at half of the fitted maximal effect; nearly all actives have a fitted effect of over 55% in size
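Cells were dispensed at 400 per well, compounds added by pin tool, plates incubated ≥48 hr at 37 °C, then CellTiter-Glo added for 30 min at room temperature before luminescence reading. Line: DT40 Tdp1-/- complemented with hTDP1; camptothecin omitted.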
IL1B secr inh: qHTS for Inhibitors of Inflammasome Signaling: IL-1-beta AlphaLISA Primary Screen. THP-1 LPS/ATP IL-1B secretion, AlphaLISA, 16 h; stronger effect = lower value. activity change, % at 57.5 µM. 360,000 compounds, 4.7% hits; in the data active means activity change below about -50%; inconclusive means mostly about -30% to -49%
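THP-1 cells pretreated 1 hr with compounds (up to 57.5 uM final), then stimulated with LPS (250 ng/mL final) plus ATP (1.25 mM final); secreted IL-1B measured by AlphaLISA after 16 hr, decreased signal indicating inhibition.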
Active calls of the source: *. Unless noted, the call rests on the fitted dose curve; in most records, active means well fitted curve in the direction sought with a large enough effect; inconclusive means small, poorly fitted or top-dose-only effect, or another doubt; inactive means no such curve, though single readings can be large; an effect the other way counts as inactive or inconclusive. Unless noted, on the % scale 0 is the no-effect control and ±100 the full control effect.

Results for Cc1ccc(NC(=O)CN(C)S(=O)(=O)c2cccc3cccnc23)cc1C ?
HT1080 IDH1KD tx: -1.1%; HT1080-NT tox: -4.0%; TDP1 cell CPT: inconclusive; DT40 TDP1 no CPT: 14.6µM*; IL1B secr inh: -22.5

What do the screens show for `COc1ccc(C(=O)CC(=O)c2ccc(C(C)(C)C)cc2)cc1`?
HT1080 IDH1KD tx: -17.4%; HT1080-NT tox: 1.1%; TDP1 cell CPT: inconclusive; DT40 TDP1 no CPT: inconclusive; IL1B secr inh: 8.4

How did COc1ccccc1OCC(=O)NNC(=O)C1CCN(c2ncnc3sc(C)c(C)c23)CC1 do in these assays?
HT1080 IDH1KD tx: -18.6%; HT1080-NT tox: -15.4%; TDP1 cell CPT: inconclusive; DT40 TDP1 no CPT: 13µM*; IL1B secr inh: -7.3

What do the screens show for `COc1cc(NC(=O)C2=CC(c3ccc(F)cc3)=NS(=O)(=O)N2C)cc(OC)c1OC`?
TDP1 cell CPT: inconclusive; DT40 TDP1 no CPT: 23.1µM*

Results for Cc1cc(C(=O)CCl)c(C)n1-c1cccc(S(=O)(=O)N2CCOCC2)c1 ?
HT1080 IDH1KD tx: inconclusive; HT1080-NT tox: 23.1µM*; TDP1 cell CPT: 1.3µM*; DT40 TDP1 no CPT: 2.31µM*; IL1B secr inh: -102.3*

What do the screens show for `COc1cc(Nc2nc(SCC(=O)c3ccc(Cl)c(Cl)c3)nc3ccccc23)cc(OC)c1`?
TDP1 cell CPT: 1.3µM*; DT40 TDP1 no CPT: 0.651µM*

What do the screens show for `Cc1ccc2c(CNCCc3ccco3)c(C(=O)O)n(Cc3ccc(F)cc3)c2c1`?
TDP1 cell CPT: 20.6µM*; DT40 TDP1 no CPT: 25.9µM*

How did Cc1ccc(NC(=O)/C=C/c2cccc(C(F)(F)F)c2)cc1 do in these assays?
HT1080 IDH1KD tx: -0.3%; HT1080-NT tox: -15.3%; TDP1 cell CPT: -1.4%; DT40 TDP1 no CPT: inconclusive; IL1B secr inh: -22.6

What do the screens show for `CN1CCN(C(=O)C2=C[C@@H](c3ccccc3)C[C@@H](OCc3ccc(CO)cc3)O2)CC1`?
HT1080 IDH1KD tx: -0.4%; HT1080-NT tox: 2.6%; TDP1 cell CPT: -23.4%; DT40 TDP1 no CPT: -25.2%; IL1B secr inh: -26.4

How did CC(NC(=O)c1ccc(CS(C)(=O)=O)cc1)C1CC2CCC1C2 (centres undefined) do in these assays?
HT1080 IDH1KD tx: 0.5%; HT1080-NT tox: 0.2%; TDP1 cell CPT: -6.0%; DT40 TDP1 no CPT: -14.1%; IL1B secr inh: 5.6

Results for COc1cc(OC)cc(C(=O)NCC(=O)NCC(c2ccco2)N2CCCCC2)c1 (centres undefined) ?
HT1080 IDH1KD tx: -5.1%; HT1080-NT tox: 0.2%; TDP1 cell CPT: -4.7%; DT40 TDP1 no CPT: -7.5%; IL1B secr inh: 8.4

Results for CN(C(=S)Nc1cccnc1)c1ccc(O)cc1 ?
HT1080 IDH1KD tx: 18.7%; HT1080-NT tox: 11.3%; TDP1 cell CPT: -23.4%; DT40 TDP1 no CPT: inconclusive; IL1B secr inh: 5.3

Results for FC(F)(F)c1ccccc1NC(=S)N1CCCC1 ?
HT1080 IDH1KD tx: -1.8%; HT1080-NT tox: -4.1%; TDP1 cell CPT: 1.0%; DT40 TDP1 no CPT: -12.8%

Results for COc1ccc(-n2cc(-c3ccccc3)[n+]3c2CCCCC3)cc1 ?
HT1080 IDH1KD tx: inconclusive; HT1080-NT tox: inconclusive; TDP1 cell CPT: 5.8µM*; DT40 TDP1 no CPT: 1.16µM*; IL1B secr inh: inconclusive

Results for C[C@@H](C(=O)N1CCNCC1)n1cc(CCCN=C(N)N)nn1 ?
HT1080 IDH1KD tx: 4.3%; HT1080-NT tox: 14.8%; TDP1 cell CPT: -3.9%; DT40 TDP1 no CPT: -16.1%; IL1B secr inh: 7.3

What do the screens show for `Cc1cc(C)cc(C(=O)N2CC(C)SC2=Nc2cccc(S(=O)(=O)N(C)C)c2)c1` (centres undefined)?
HT1080 IDH1KD tx: -18.8%; HT1080-NT tox: -16.2%; TDP1 cell CPT: inconclusive; DT40 TDP1 no CPT: inconclusive; IL1B secr inh: -2.2

Results for COc1ccc(NC(=O)C2CCCN(c3nnc(C)c4c(C)n(-c5ccccc5)nc34)C2)cc1Cl (centres undefined) ?
TDP1 cell CPT: 10.3µM*; DT40 TDP1 no CPT: 16.4µM*

What do the screens show for `Cc1cccc(NCCC(=O)c2ccc(Br)cc2)c1`?
HT1080 IDH1KD tx: inconclusive; HT1080-NT tox: inconclusive; TDP1 cell CPT: 23.1µM*; DT40 TDP1 no CPT: 23.1µM*; IL1B secr inh: 0.3

How did CCOc1c(Br)cc(C(=O)OCC(=O)N2CCc3ccccc3C2)cc1OC do in these assays?
HT1080 IDH1KD tx: 0.0%; HT1080-NT tox: 2.2%; TDP1 cell CPT: inconclusive; DT40 TDP1 no CPT: 25.9µM*; IL1B secr inh: -7.7

Results for O=C(c1ccc(Cl)c(S(=O)(=O)N2CCc3ccccc32)c1)N1CCN(c2ccccc2O)CC1 ?
HT1080 IDH1KD tx: inconclusive; HT1080-NT tox: -20.6%; TDP1 cell CPT: inconclusive; DT40 TDP1 no CPT: 23.1µM*; IL1B secr inh: -73.2*

Results for CCOC(=O)Nc1ccc2c(c1)C(=NO)c1ccccc1-2 ?
HT1080 IDH1KD tx: 11.1%; HT1080-NT tox: 2.0%; TDP1 cell CPT: 18.4µM*; DT40 TDP1 no CPT: 20.6µM*; IL1B secr inh: -75.2*

How did CC(C)c1ccc(NC(=O)C2CCN(C(=O)c3ccc(F)cc3)CC2)cc1 do in these assays?
TDP1 cell CPT: inconclusive; DT40 TDP1 no CPT: 8.2µM*

Results for O=S(=O)(c1c(F)cccc1F)N(CCc1ccc(F)cc1)C[C@@H](O)COCc1ccccc1 ?
HT1080 IDH1KD tx: -11.9%; HT1080-NT tox: -21.7%; TDP1 cell CPT: inconclusive; DT40 TDP1 no CPT: inconclusive; IL1B secr inh: 0.0

Results for Cc1ccc(C2c3cccn3CCN2S(=O)(=O)c2ccc([N+](=O)[O-])cc2)cc1 (centres undefined) ?
TDP1 cell CPT: inconclusive; DT40 TDP1 no CPT: 18.4µM*

How did C=C1C(=O)[C@]23C[C@H]1CCC2[C@@]1(C)C(C[C@@H]3O)[C@](C)(C(=O)OC)CC[C@@H]1O (some centres undefined) do in these assays?
HT1080 IDH1KD tx: 2.31µM*; HT1080-NT tox: 2.31µM*; TDP1 cell CPT: 1.03µM*; DT40 TDP1 no CPT: 0.517µM*; IL1B secr inh: -110.7*

What do the screens show for `CCCCC(=O)OCC(=O)c1[nH]c(C)c(C(C)=O)c1C`?
HT1080 IDH1KD tx: 9.1%; HT1080-NT tox: 17.7%; TDP1 cell CPT: 6.2%; DT40 TDP1 no CPT: 2.1%; IL1B secr inh: -1.3

Results for O=C(Nc1ccncc1)c1sc2ccccc2c1Cl ?
HT1080 IDH1KD tx: 0.0%; HT1080-NT tox: 11.7%; TDP1 cell CPT: inconclusive; DT40 TDP1 no CPT: 18.4µM*; IL1B secr inh: -55.4*

What do the screens show for `COc1ccc2c(c1)CCCC(Br)C2=O` (centres undefined)?
HT1080 IDH1KD tx: -22.5%; HT1080-NT tox: -5.8%; TDP1 cell CPT: 5.17µM*; DT40 TDP1 no CPT: 3.26µM*; IL1B secr inh: -66.8*

What do the screens show for `O=C(Nc1ccc(N2CCOCC2)c(S(=O)(=O)Nc2ccc(Cl)cc2)c1)c1ccc(=O)[nH]n1`?
HT1080 IDH1KD tx: -20.4%; HT1080-NT tox: -22.9%; TDP1 cell CPT: -22.5%; DT40 TDP1 no CPT: -16.0%; IL1B secr inh: -56.3*

High-throughput results from PubChem.
